About 8,800 targets were measured; listed, in parts, are those with a hit and a random draw of the rest. About 0.5% of all pairs of compound and target were hits. A number with no mark means an inactive call.
Key:
Assay in all cases: log2 fold change, soluble protein after heating vs DMSO (PISA); higher = thermal stabilisation; K562 lysate, 10 uM; active = over 0.2 and 3.5 SD of the protein, either way, in both replicates (recomputed)
[1] = compound: CCCS(=O)(=O)Nc1ccc(F)c(C(=O)c2c[nH]c3ncc(-c4ccc(Cl)cc4)cc23)c1F [vemurafenib]
In short: (§1)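 Soluble protein was defined as the supernatant remaining after 21,000xg for 90 min, following pooling of heated aliquots and adjustment to 0.5% NP-40 at 4°C. Before that, crude K562 extract at 1 mg/mL protein in PBS pH 7.4 with 1 mM MgCl2 was treated with 10 μM compound for 30 min and heated for 3 min across 48°C-58°C. Quantification used TMTpro 16plex LC-MS/MS with channel sums equalised, and values are log-two fold changes in thermal stability relative to solvent controls from duplicates.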

[2] = compound: CCCS(=O)(=O)Nc1ccc(F)c(C(=O)c2c[nH]c3ncc(Cl)cc23)c1F
In short: as §1

[3] = compound: CCN(CCCOc1ccc2c(Nc3cc(CC(=O)Nc4cccc(F)c4)[nH]n3)ncnc2c1)CCOP(=O)(O)O [barasertib]
In short: as §1

[4] = compound: CC[C@@H]1C(=O)N(C)c2cnc(Nc3ccc(C(=O)NC4CCN(C)CC4)cc3OC)nc2N1C1CCCC1
In short: as §1

[5] = compound: CC[C@@H]1C(=O)N(C)c2cnc(Nc3ccc(C(=O)N[C@H]4CC[C@H](N5CCN(CC6CC6)CC5)CC4)cc3OC)nc2N1C(C)C [volasertib]
In short: as §1

[6] = compound: CCn1c(C(=O)N(C2CC2)C2CC2)cc2c3c(ncn3C)c(Nc3cc(C)n(C)n3)nc21
In short: as §1

[7] = compound: CCn1cc(-c2ccnc3[nH]c(-c4cccc(CN(C)C)c4)cc23)c(-c2ccc(NC(=O)N(C)C)cc2)n1
In short: as §1

[8] = compound: CN1CCC(CNc2ccc3ncc(-c4cccc(OC(F)(F)F)c4)n3n2)CC1
In short: as §1

[9] = compound: CN1CCN(CCOc2cc(OC3CCOCC3)c3c(Nc4c(Cl)ccc5c4OCO5)ncnc3c2)CC1 [saracatinib]
In short: as §1

[10] = compound: CN1CCN(c2nc(C3=C(c4c[nH]c5ccccc45)C(=O)NC3=O)c3ccccc3n2)CC1 [sotrastaurin]
In short: as §1

[11] = compound: CN1CC[C@H](c2c(O)cc(O)c3c(=O)cc(-c4ccccc4Cl)oc23)[C@H](O)C1 [alvocidib]
In short: as §1

[12] = compound: CN1CCc2c(c3ccccc3n2Cc2ccc(C(=O)NO)cc2)C1 [Tubastatin A]
In short: as §1

[13] = compound: CNC(=O)C1=CC=CC=C1NC2=NC(=NC=C2Cl)NC3=C(C=C(C=C3)N4CCOCC4)OC
In short: as §1

[14] = compound: CNC(=O)c1ccc(Nc2ncc(C(F)(F)F)c(NCc3nccnc3N(C)S(C)(=O)=O)n2)cc1 [defactinib]
In short: as §1

[15] = compound: CNc1nc(-c2ccc3c(N)n[nH]c3c2)cc(N2C[C@@H](C(=O)NC3CCCCC3)CC[C@H]2C)n1
In short: as §1

[16] = compound: COC(=O)N[C@@H](C)CNc1nccc(-c2cn(C(C)C)nc2-c2cc(Cl)cc(NS(C)(=O)=O)c2F)n1 [encorafenib]
In short: as §1

[17] = compound: COC(=O)[C@H](CCSC)NC(=O)C1=C(C=C(C=C1)NC[C@H](CS)N)C2=CC=CC=C2
In short: as §1

[18] = compound: COc1cc(Nc2ncc3c(n2)-c2ccc(Cl)cc2C(c2c(F)cccc2OC)=NC3)ccc1C(=O)O [alisertib]
In short: as §1

[19] = compound: COc1cc2nc(-c3cc(F)ccc3O)nc(N[C@@H]3CNC[C@H]3C(C)(C)O)c2cc1OC
In short: as §1

[20] = compound: COc1cc2ncnc(Nc3ccc(F)c(Cl)c3)c2cc1OCCCN1CCOCC1 [gefitinib]
In short: as §1

Chain of UniProt Q9H2D1 (Q9H2D1 whole entry, looked up): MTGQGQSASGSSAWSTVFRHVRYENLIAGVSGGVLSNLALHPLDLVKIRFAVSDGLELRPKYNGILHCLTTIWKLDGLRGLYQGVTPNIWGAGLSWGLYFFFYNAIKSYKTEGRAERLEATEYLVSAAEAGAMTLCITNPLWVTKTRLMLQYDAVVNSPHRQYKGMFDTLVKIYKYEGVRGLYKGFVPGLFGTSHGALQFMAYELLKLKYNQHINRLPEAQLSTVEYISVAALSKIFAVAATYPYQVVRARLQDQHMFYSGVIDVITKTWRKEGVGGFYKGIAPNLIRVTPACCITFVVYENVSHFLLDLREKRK
Chain of UniProt Q8NEM2 (Q8NEM2 whole entry, looked up): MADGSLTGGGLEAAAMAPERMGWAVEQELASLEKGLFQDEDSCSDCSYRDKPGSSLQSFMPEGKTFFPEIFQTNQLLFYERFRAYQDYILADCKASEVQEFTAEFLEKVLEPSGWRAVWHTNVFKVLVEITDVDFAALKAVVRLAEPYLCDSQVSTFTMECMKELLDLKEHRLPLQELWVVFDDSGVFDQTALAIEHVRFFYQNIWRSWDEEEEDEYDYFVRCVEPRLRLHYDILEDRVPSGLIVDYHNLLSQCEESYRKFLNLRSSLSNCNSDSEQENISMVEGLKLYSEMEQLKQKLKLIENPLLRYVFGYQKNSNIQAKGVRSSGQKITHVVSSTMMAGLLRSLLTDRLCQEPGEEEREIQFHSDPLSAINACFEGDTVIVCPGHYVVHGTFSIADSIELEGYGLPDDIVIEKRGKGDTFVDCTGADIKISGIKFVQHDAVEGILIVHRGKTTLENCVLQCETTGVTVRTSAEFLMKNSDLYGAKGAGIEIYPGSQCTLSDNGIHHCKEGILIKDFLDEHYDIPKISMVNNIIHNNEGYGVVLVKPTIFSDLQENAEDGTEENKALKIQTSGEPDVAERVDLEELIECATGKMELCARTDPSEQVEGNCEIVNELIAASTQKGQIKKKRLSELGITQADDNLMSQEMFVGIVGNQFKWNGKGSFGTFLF
Chain of UniProt Q9BXS9 (Q9BXS9 whole entry, looked up): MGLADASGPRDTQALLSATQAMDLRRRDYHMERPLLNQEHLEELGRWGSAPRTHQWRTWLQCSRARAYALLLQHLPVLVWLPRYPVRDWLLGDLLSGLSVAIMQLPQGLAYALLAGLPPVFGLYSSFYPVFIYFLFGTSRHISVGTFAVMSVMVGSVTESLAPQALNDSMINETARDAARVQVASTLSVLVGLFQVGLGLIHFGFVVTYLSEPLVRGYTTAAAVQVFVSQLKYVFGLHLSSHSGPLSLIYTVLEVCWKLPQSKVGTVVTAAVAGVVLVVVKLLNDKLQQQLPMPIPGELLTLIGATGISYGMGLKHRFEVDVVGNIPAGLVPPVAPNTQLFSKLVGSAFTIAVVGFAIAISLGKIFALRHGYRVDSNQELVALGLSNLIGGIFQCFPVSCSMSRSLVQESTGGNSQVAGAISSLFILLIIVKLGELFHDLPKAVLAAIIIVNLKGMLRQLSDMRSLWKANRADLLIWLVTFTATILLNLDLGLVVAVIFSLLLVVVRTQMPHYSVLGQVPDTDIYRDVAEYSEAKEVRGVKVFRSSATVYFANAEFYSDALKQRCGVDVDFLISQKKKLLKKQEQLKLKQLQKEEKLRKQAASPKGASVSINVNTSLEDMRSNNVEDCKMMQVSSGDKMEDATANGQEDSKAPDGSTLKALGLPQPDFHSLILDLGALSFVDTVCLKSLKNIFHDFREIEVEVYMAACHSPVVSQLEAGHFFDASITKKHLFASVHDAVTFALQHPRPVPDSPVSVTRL
Chain of UniProt Q14849 (Q14849 whole entry, looked up): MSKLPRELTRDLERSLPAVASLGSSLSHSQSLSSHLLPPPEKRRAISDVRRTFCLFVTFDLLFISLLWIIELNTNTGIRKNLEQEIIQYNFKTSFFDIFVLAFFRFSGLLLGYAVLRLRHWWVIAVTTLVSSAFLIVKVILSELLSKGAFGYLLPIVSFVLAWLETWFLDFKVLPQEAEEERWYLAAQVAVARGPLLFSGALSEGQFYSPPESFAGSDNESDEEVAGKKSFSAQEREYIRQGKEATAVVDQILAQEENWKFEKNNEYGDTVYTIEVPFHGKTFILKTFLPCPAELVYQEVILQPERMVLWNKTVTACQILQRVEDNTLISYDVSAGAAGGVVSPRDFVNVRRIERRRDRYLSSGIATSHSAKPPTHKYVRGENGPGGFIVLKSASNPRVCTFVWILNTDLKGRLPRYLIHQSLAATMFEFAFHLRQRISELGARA
Chain of UniProt P35270 (P35270 whole entry, looked up): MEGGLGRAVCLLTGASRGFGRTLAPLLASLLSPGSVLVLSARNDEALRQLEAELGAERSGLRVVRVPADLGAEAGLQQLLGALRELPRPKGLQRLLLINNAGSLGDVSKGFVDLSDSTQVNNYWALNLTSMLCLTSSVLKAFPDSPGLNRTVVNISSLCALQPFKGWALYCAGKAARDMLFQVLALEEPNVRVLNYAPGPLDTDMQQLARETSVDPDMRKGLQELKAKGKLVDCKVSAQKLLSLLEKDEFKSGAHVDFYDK
Chain of UniProt Q15022 (Q15022 whole entry, looked up): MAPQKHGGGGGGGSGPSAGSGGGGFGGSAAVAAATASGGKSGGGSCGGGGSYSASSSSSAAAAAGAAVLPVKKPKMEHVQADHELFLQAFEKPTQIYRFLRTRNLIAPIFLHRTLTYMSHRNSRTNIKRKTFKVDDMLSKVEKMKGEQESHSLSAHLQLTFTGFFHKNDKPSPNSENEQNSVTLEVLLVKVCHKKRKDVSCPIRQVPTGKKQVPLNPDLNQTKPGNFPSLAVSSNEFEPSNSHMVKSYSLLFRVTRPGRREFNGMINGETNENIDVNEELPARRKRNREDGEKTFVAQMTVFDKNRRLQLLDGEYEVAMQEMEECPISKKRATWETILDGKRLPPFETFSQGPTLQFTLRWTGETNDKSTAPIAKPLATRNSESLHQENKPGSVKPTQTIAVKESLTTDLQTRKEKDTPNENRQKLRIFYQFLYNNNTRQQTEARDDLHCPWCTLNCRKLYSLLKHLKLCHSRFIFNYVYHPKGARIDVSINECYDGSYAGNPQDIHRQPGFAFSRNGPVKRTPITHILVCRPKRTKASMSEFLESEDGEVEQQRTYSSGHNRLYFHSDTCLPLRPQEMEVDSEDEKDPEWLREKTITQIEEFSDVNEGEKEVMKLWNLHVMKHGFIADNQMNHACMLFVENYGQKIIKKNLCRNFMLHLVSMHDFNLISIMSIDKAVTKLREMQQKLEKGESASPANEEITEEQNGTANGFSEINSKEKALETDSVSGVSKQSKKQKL
Chain of UniProt Q9BWW4 (Q9BWW4 whole entry, looked up): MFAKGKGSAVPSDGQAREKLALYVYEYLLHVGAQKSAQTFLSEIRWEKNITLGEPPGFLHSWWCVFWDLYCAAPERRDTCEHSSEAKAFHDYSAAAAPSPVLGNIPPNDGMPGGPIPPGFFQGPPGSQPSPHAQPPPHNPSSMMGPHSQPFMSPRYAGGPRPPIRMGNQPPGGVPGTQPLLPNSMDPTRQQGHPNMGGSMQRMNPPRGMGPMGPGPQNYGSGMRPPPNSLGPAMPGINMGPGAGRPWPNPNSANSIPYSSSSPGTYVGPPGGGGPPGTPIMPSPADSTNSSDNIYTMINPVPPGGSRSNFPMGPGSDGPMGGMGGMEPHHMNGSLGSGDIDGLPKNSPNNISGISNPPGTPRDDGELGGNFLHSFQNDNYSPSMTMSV
Chain of UniProt Q9BXP5 (Q9BXP5 whole entry, looked up): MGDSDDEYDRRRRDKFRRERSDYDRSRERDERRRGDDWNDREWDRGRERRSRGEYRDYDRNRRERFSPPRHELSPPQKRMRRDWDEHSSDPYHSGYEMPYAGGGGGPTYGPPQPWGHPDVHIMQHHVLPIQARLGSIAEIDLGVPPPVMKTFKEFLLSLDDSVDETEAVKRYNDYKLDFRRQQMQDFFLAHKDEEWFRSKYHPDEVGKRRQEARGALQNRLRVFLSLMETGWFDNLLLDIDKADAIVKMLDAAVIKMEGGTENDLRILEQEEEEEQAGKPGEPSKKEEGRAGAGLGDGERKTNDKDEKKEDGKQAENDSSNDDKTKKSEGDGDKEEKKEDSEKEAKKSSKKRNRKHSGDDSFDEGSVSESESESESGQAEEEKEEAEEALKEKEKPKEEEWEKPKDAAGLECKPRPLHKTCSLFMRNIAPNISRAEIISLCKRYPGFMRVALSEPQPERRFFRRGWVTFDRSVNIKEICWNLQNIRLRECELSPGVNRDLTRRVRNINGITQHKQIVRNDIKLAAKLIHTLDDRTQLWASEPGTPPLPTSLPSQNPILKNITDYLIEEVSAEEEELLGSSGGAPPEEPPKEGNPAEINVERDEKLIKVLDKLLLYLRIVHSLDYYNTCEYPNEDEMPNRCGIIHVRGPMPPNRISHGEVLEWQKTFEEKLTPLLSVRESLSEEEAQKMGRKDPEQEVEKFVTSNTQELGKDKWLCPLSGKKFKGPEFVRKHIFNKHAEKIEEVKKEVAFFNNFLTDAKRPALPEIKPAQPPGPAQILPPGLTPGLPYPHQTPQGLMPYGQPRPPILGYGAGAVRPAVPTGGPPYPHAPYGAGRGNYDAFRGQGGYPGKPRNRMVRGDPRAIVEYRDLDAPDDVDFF
Chain of UniProt Q16629 (Q16629 whole entry, looked up): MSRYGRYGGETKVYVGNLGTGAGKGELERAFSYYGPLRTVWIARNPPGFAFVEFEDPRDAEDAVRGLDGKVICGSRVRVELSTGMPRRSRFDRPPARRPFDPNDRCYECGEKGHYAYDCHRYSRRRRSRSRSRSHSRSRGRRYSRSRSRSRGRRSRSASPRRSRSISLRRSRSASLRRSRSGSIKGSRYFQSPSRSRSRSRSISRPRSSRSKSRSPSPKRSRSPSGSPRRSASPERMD
Chain of UniProt Q01130 (Q01130 whole entry, looked up): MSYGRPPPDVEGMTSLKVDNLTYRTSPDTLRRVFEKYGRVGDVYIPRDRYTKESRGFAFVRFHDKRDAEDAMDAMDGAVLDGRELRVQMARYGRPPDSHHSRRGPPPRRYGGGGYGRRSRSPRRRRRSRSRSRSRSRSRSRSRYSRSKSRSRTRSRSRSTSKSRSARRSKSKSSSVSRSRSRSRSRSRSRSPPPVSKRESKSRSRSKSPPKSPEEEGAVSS

| Target | log2 fold change [1] | log2 fold change [2] | log2 fold change [3] | log2 fold change [4] | log2 fold change [5] | log2 fold change [6] | log2 fold change [7] | log2 fold change [8] | log2 fold change [9] | log2 fold change [10] | log2 fold change [11] | log2 fold change [12] | log2 fold change [13] | log2 fold change [14] | log2 fold change [15] | log2 fold change [16] | log2 fold change [17] | log2 fold change [18] | log2 fold change [19] | log2 fold change [20] |
| --- | --- | --- | --- | --- | --- | --- | --- | --- | --- | --- | --- | --- | --- | --- | --- | --- | --- | --- | --- | --- |
| SRSF2 (UniProt Q01130) | -0.001 | -0.014 | -0.007 | 0.02 | 0.002 | -0.065 | -0.232 | 0.153 | 0.033 | 0.024 | -0.135 | 0.084 | -0.017 | -0.018 | -0.005 | 0.033 | -0.016 | -0.004 | 0.016 | 0.015 |
| SLC38A1 (UniProt Q9H2H9) | 0.03 | -0.007 | 0 | 0.035 | 0.066 | 0.008 | -0.269 (active) | 0.102 | -0.002 | 0.024 | -0.111 | 0.022 | -0.026 | -0.016 | -0.054 | 0.019 | -0.045 | -0.021 | 0.011 | 0.073 |
| SRSF7 (UniProt Q16629) | 0.012 | 0.03 | -0.057 | -0.007 | 0.012 | 0.017 | -0.034 | 0.193 | -0.008 | 0.028 | -0.2 | -0.005 | -0.057 | -0.06 | 0.051 | 0.032 | 0.049 | 0.006 | 0.038 | 0.067 |
| SRRT (UniProt Q9BXP5) | 0.012 | 0.012 | -0.008 | -0.039 | -0.08 | 0.042 | 0.061 | -0.1 | -0.016 | 0.02 | 0.014 | -0.195 | 0.008 | -0.013 | -0.02 | 0.024 | 0.202 | 0.03 | -0.01 | 0.009 |
| SYNRG (UniProt Q9UMZ2) | -0.006 | 0.022 | 0.015 | 0.037 | 0 | -0.019 | 0.017 | -0.1 | 0.013 | -0.009 | 0.026 | -0.016 | -0.021 | 0.015 | 0.002 | -0.004 | 0.024 | 0.033 | 0.003 | -0.006 |
| SPR (UniProt P35270) | 0.01 | 0.026 | -0.013 | -0.014 | -0.003 | -0.024 | 0.158 | -0.028 | 0.093 | -0.047 | 0.164 | -0.1 | 0.071 | 0.019 | 0.01 | -0.097 | 0.22 | 0.163 | -0.017 | -0.013 |
| SPG11 (UniProt Q96JI7) | 0.084 | -0.011 | 0.006 | -0.042 | -0.037 | -0.05 | 0.06 | -0.13 | 0.077 | 0.007 | 0.161 | -0.129 | -0.058 | -0.015 | -0.003 | 0.049 | 0.088 | -0.041 | 0.07 | -0.024 |
| STARD3 isoform 3 (UniProt Q14849) | 0.029 | 0.054 | 0.051 | 0.289 | 0.18 | -0.031 | -0.122 | 0.02 | -0.091 | -0.016 | -0.037 | 0.079 | 0.004 | -0.019 | 0.068 | -0.029 | 0.055 | -0.007 | -0.059 | 0.081 |
| SPNS1 (UniProt Q9H2V7) | 0 | 0.036 | -0.004 | 0.154 | -0.004 | -0.097 | -0.014 | 0.064 | -0.006 | 0.02 | -0.118 | 0.034 | 0.06 | 0.095 | -0.03 | 0.019 | -0.031 | 0.047 | 0.019 | -0.015 |
| SLC25A32 (UniProt Q9H2D1) | 0.053 | 0.01 | -0.012 | -0.013 | 0.002 | -0.045 | -0.129 | 0.054 | 0.029 | 0.007 | -0.05 | 0.037 | -0.01 | 0.03 | 0.052 | 0.04 | 0.01 | 0.036 | 0.001 | -0.033 |
| SNW1 (UniProt Q13573) | 0.019 | 0.01 | -0.019 | 0.07 | -0.021 | 0 | 0.191 | -0.037 | 0.016 | -0.037 | 0.023 | 0.051 | 0.02 | 0.006 | 0.073 | 0.02 | -0.119 | 0.014 | -0.003 | -0.03 |
| SUZ12 (UniProt Q15022) | 0.012 | 0.022 | -0.012 | 0.024 | -0.001 | 0.012 | -0.026 | -0.002 | -0.019 | 0 | -0.004 | -0.012 | 0.009 | 0.049 | 0.027 | 0 | 0.101 | -0.057 | -0.062 | 0.062 |
| SYNE2 isoform 2 (UniProt Q8WXH0) | 0.009 | 0.005 | 0.085 | 0.004 | 0.065 | -0.042 | -0.966 (active) | 0.371 | -0.054 | 0.035 | -0.415 | 0.143 | -0.117 | -0.139 | -0.003 | -0.036 | 0.004 | 0.037 | 0.034 | -0.059 |
| SLC26A6 (UniProt Q9BXS9) | 0.106 | 0.086 | 0.421 (active) | 0.055 | 0.008 | 0.017 | -0.095 | 0.036 | -0.126 | 0.005 | -0.095 | -0.05 | -0.004 | 0.055 | 0.086 | -0.016 | -0.111 | 0.06 | -0.056 | -0.022 |
| SHCBP1 (UniProt Q8NEM2) | -0.016 | 0.003 | 0.041 | -0.041 | -0.044 | 0.027 | -0.091 | 0.022 | 0.027 | 0.019 | 0.001 | -0.122 | -0.043 | 0.012 | -0.084 | 0.049 | -0.003 | 0.088 | -0.015 | 0.055 |
| SSBP3 (UniProt Q9BWW4) | -0.02 | -0.033 | -0.049 | -0.001 | 0.008 | 0.038 | -0.03 | -0.083 | 0.068 | -0.005 | 0.028 | 0.074 | 0 | 0.072 | 0.008 | 0.032 | 0.02 | 0.018 | -0.016 | -0.054 |
